In PubChem BioAssay (Tox21):
Inconclusive results are not listed. Where a call stands in place of a potency, no number is given. Some structures have more than one record in an assay (separate samples or runs), and their calls can disagree. The source made the active and inactive calls. Unless noted, calls come from the whole dose curve; as a rule, active = well fitted curve in the direction sought with a large enough effect in the repeat runs; inconclusive = weak or mixed curves; inactive = no such curve, though single readings can be large; an effect the other way counts as inactive or inconclusive.

Columns and labels:
[1] = biological target: Retinoic acid receptor RXR-alpha (Homo sapiens) (UniProt P19793); assay: qHTS assay to identify small molecule agonists of the RXR signaling pathway (AID 1159527; calls by dose curve; note: nearly all actives have a fitted effect of over 35% in size; note: potency is the fitted concentration of half-maximal effect)
Sequence of Retinoic acid receptor RXR-alpha (Homo sapiens) (P19793 whole entry, looked up): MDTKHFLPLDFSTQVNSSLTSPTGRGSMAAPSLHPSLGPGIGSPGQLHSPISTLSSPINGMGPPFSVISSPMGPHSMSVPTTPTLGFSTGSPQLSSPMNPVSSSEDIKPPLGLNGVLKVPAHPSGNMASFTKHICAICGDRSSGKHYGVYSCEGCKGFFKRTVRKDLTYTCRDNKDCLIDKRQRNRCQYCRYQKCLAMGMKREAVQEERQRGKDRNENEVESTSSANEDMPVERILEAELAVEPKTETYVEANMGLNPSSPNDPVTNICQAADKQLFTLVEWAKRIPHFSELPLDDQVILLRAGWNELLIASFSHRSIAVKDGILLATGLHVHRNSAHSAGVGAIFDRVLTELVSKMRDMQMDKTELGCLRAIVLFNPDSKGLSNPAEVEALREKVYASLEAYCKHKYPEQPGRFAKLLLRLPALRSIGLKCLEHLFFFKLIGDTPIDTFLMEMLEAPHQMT
Outline: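 Compounds in DMSO were added to RXR-alpha-UAS-bla HEK 293T cells kept in 2% charcoal-stripped serum, and incubated 16 hr at 37 C with 5% CO2. Reporter signal came from a 2 hr B/G FRET substrate step.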

[2] = qHTS assay to identify small molecule agonists of the RXR signaling pathway - cell viability counter screen (AID 1159529);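 note: HEK 293T cells carrying an RXR-alpha UAS beta-lactamase reporter; series mostly up to about 77 µM; nearly all actives have a fitted effect of over 50% in size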
Outline: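 Counter screen: CellTiter-Glo luminescence. Cells: RXR-alpha-UAS-bla HEK 293T. Medium: 2% charcoal-stripped FBS. Treatment: 16 h, 37 C. Reagent incubation: 30 min, RT.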

[3] = qHTS assay to identify small molecule antagonists of the retinoid acid receptor (RAR) signaling pathway - cell viability counter screen (AID 1159551); note: nearly all actives have a fitted effect of over 35% in size
Outline: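 In this counter screen, the RARE-luciferase line C3RL4 was exposed for 6 h at 37 C and 5% CO2 to compounds with retinol at 1 uM final. Cellular ATP, read by luminescence, served as the viability measure.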

[4] = qHTS assay to identify small molecule antagonists of the retinoic acid receptor (RAR) signaling pathway (AID 1159552; note: nearly all actives have a fitted effect of over 50% in size)
Outline: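 Antagonism of retinol-induced RARE reporter activity was measured in C3RL4 cells. Exposure to compounds and 1 uM final retinol lasted 6 hr at 37 C, with luminescence as endpoint.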

[5] = qHTS assay to identify small molecule antagonists of the estrogen related receptor (ERR) signaling pathway from Tox21 library - cell viability counter screen (AID 1224834); note: nearly all actives have a fitted effect of over 30% in size
Outline: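 Counter screen run in ERR cells (2,000 cells/well): cells pre-incubated 6 h, then treated with compounds for 17.5 h at 37 C. Fluorescence was read 30 min after CellTiter-Fluor addition.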

[6] = qHTS assay to identify small molecule agonists of the constitutive androstane receptor (CAR) signaling pathway - cell viability counter screen (AID 1224836); note: series mostly up to about 92 µM; nearly all actives have a fitted effect of over 45% in size
Outline: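 Double-stable HepG2 hepatoma cells (hCAR plus CYP2B6-2.2kb) are treated for 23 h at 37 C with test compounds in 15-point concentration series. PK11195 at 0.75 uM final is co-added. Cell viability is quantified by CellTiter-Fluor.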

[7] = qHTS assay to identify small molecule antagonists of the constitutive androstane receptor (CAR) signaling pathway - cell viability counter screen (AID 1224837); note: series mostly up to about 92 µM; nearly all actives have a fitted effect of over 45% in size
Outline: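 CITCO at 50 nM final was added alongside compounds (15 concentrations) to double-stable hCAR/CYP2B6-2.2kb HepG2 cells. Following 23 hr at 37 C, cell viability was quantified by CellTiter-Fluor fluorescence intensity.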

[8] = biological target: Nuclear receptor subfamily 1 group I member 3 (Homo sapiens) (UniProt Q14994); assay: qHTS assay to identify small molecule antagonists of the constitutive androstane receptor (CAR) signaling pathway (AID 1224838); note: nearly all actives have a fitted effect of over 40% in size
Sequence of Nuclear receptor subfamily 1 group I member 3 (Homo sapiens) (Q14994 whole entry, looked up): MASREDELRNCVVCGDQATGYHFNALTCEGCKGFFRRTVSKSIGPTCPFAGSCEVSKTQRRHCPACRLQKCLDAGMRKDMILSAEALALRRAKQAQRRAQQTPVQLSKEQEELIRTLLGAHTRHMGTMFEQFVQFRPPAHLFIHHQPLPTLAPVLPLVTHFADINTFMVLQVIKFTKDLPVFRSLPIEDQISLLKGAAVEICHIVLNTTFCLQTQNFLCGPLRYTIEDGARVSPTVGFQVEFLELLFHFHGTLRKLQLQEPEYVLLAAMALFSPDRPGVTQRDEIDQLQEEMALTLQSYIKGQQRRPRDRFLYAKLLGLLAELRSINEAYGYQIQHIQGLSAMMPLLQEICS
Outline: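 Inhibition of CITCO-driven (50 nM final) CYP2B6 reporter expression is measured in HepG2 cells stably carrying hCAR. Fifteen compound concentrations are applied for 24 h at 37 C, followed by luciferase luminescence.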

[9] = qHTS assay to identify small molecule antagonists of the estrogen related receptor signaling pathway with the pleiotropic PPARgamma coactivator (PGC) from Tox21 10K library - cell viability counter screen (AID 1224840; active = well fitted cell-killing curve with a large enough effect in the repeat runs, not every such curve was filed as active; note: nearly all actives have a fitted effect of over 40% in size)
Outline: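 Readout: fluorescence intensity from CellTiter-Fluor after 30 min at 37 C/5% CO2. Preceded by 17.5 h treatment of PGC/ERR cells with DMSO-dissolved compounds, added 6 h post-seeding.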

[10] = qHTS assay to identify small molecule antagonists of the estrogen related receptor signaling pathway with the pleiotropic PPARgamma coactivator (PGC) from Tox21 10K library (AID 1224841; call rule not given here; note: series mostly up to about 92 µM; actives are mostly falling curves and most rising ones were filed inactive; nearly all actives have a fitted effect of over 50% in size)
Outline: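 One-Glo luminescence, measured after half an hour at room temperature, quantified reporter output of PGC/ERR cells. These had been plated at 2,000 per well, incubated 6 h, dosed with compounds in DMSO, then kept 18 h at 37 C.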

[11] = qHTS assay to identify small molecule agonists of the estrogen related receptor signaling pathway with the pleiotropic PPARgamma coactivator (PGC) from Tox21 10K library (AID 1224842); note: nearly all actives have a fitted effect of over 15% in size
Outline: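 Luminescence from One-Glo (30 min, room temperature) measured after PGC/ERR cells had 18 h at 37 C with pinned compound (23 nL in DMSO). Cells had been seeded at 2,000 per well and pre-incubated 6 h.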

[12] = qHTS assay to identify small molecule agonists of the retinoic acid receptor (RAR) signaling pathway (AID 1159553); note: potency is the fitted concentration of half-maximal effect
Outline: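 In this cell-based screen, 1,000 C3RL4 cells per well were cultured overnight, dosed with test chemicals in DMSO for 6 hr, and assessed for RARE luciferase luminescence.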

[13] = biological target: Nuclear receptor subfamily 1 group I member 3 (Homo sapiens) (UniProt Q14994); assay: qHTS assay to identify small molecule agonists of the constitutive androstane receptor (CAR) signaling pathway (AID 1224839); note: series mostly up to about 92 µM; nearly all actives have a fitted effect of over 15% in size
Outline: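 Readout: firefly luciferase luminescence via ONE-Glo. System: HepG2 double-stable for hCAR and CYP2B6-2.2kb. Conditions: 15-point compound titration, PK11195 at 0.75 uM final, 24 h incubation.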

[14] = biological target: Luciferin 4-monooxygenase (Photinus pyralis) (UniProt P08659); assay: qHTS assay to identify small molecule inhibitors of firefly luciferase (AID 1224835); note: series mostly up to about 120 µM; nearly all actives have a fitted effect of over 25% in size
Sequence of Luciferin 4-monooxygenase (Photinus pyralis) (P08659 whole entry, looked up): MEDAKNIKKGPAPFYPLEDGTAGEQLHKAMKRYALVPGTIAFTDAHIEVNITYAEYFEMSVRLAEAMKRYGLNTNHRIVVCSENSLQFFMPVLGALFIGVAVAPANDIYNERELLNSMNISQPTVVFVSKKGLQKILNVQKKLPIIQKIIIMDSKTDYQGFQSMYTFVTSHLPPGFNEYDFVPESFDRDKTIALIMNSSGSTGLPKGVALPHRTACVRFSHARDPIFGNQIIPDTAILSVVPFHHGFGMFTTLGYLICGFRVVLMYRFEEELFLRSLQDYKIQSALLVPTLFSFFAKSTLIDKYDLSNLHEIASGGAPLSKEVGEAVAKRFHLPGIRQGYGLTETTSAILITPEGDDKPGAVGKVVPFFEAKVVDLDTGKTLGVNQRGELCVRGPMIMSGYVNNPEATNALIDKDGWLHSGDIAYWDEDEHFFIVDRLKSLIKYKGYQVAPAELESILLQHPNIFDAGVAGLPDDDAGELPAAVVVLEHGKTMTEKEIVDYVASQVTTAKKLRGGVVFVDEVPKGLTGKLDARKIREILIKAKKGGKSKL
Outline: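 Inhibition of purified Photinus luciferase is measured by luminescence. Substrate levels (D-luciferin, ATP) sit at their KM values. Each compound is tested in a concentration series.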

[15] = qHTS assay to identify small molecule antagonists of the estrogen related receptor (ERR) signaling pathway - cell viability counter screen (AID 1224818); note: series mostly up to about 46 µM
Outline: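 Viability of ERR cells, CellTiter-Fluor fluorescence; 17.5 h compound exposure at 37 C, DMSO vehicle; 30 min reagent incubation at 37 C/5% CO2.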

[16] = qHTS assay to identify small molecule antagonists of the estrogen related receptor signaling pathway with the pleiotropic PPARgamma coactivator (PGC) cell viability counter screen (AID 1224822; note: series mostly up to about 46 µM)
Outline: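 17.5 h compound treatment of PGC/ERR cells at 37 C; readout CellTiter-Fluor fluorescence; run alongside the PGC/ERR antagonist screen to flag cytotoxic compounds.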

Structure (SMILES)	Potency [1]	outcome [2]	outcome [3]	outcome [4]	Potency [5]	Potency [6]	Potency [7]	outcome [8]	Potency [9]	Potency [10]	outcome [11]	Potency [12]	Potency [13]	Potency [14]	outcome [15]	outcome [16]
O=C1c2ccccc2CCc2ccccc21	inactive	inactive	inactive	inactive	inactive	inactive	inactive	inactive	inactive	inactive	inactive	–	–	–	–	–
CCCCCCCCCCN	inactive	inactive	inactive	–	inactive	inactive	inactive	inactive	inactive	–	–	inactive	inactive	–	–	–
CC1(C)OC[C@@H]2O[C@@]3(C(=O)O)OC(C)(C)O[C@H]3[C@@H]2O1	21.9 µM (active) and inactive	inactive	inactive	–	inactive	inactive	inactive	inactive	inactive	–	–	inactive	inactive	–	–	–
CC(C)=CCl	inactive	inactive	inactive	–	inactive	inactive	inactive	inactive	inactive	–	–	inactive	–	–	–	–
Nc1ccc(Cl)c(N)c1	inactive	inactive	inactive	inactive	–	inactive	inactive	–	inactive	–	–	68.6 µM (active)	–	inactive	–	–
CNC(=S)N(C)C	inactive	inactive	inactive	–	inactive	inactive	inactive	inactive	inactive	–	–	inactive	–	inactive	–	–
O=C(O)c1ccc(C(=O)O)c(C(=O)O)c1	inactive	inactive	inactive	–	inactive	inactive	inactive	inactive	inactive	inactive	inactive	inactive	–	inactive	–	–
O=C(O)CCCCCCCCC(=O)O	inactive	inactive	inactive	–	inactive	inactive	inactive	inactive	inactive	inactive	inactive	inactive	–	inactive	–	–
O=C(OCC1CCC2OC2C1)C1CCC2OC2C1 (stereo unspecified)	inactive	inactive	inactive	–	inactive	inactive	inactive	inactive	inactive	–	–	inactive	–	inactive	–	–
O=S(=O)(O)c1ccccc1	inactive	inactive	inactive	inactive	inactive	inactive	inactive	–	inactive	inactive	inactive	inactive	–	–	–	–
CCCCCCCCCCCCCCCC(=O)OC(C)C	inactive	inactive	inactive	–	inactive	inactive	inactive	inactive	inactive	–	–	inactive	–	inactive	–	–
CCOCCOCCOCCO	inactive	inactive	inactive	–	inactive	inactive	inactive	inactive	inactive	–	–	inactive	–	–	–	–
O=c1[nH]cnc2[nH]ncc12	inactive	inactive	inactive	–	inactive	inactive	inactive	inactive	inactive	–	–	inactive	inactive	inactive	inactive	inactive
CC(C)(C)c1cc(Cc2cc(C(C)(C)C)c(O)c(C(C)(C)C)c2)cc(C(C)(C)C)c1O	inactive	inactive	inactive	–	inactive	inactive	inactive	inactive	inactive	–	–	inactive	inactive	inactive	–	–
CC(C)CC(=O)CC(C)CC(C)C (stereo unspecified)	inactive	inactive	inactive	–	inactive	inactive	inactive	inactive	inactive	inactive	inactive	inactive	–	inactive	–	–
O=C1C(c2[nH]c3ccccc3c2O)=Nc2ccccc21	inactive	inactive	inactive	–	inactive	inactive	inactive	inactive	inactive	inactive	inactive	inactive	–	–	–	–
C[C@]12CCC(=O)C=C1CC[C@@H]1[C@@H]2[C@@H](O)C[C@@]2(C)[C@H]1CC[C@]2(O)C(=O)CO	inactive	inactive	inactive	–	inactive	inactive	inactive	–	inactive	–	–	inactive	inactive	inactive	inactive	inactive
Cc1ccc(S(=O)(=O)N=C=O)cc1	inactive	inactive	inactive	–	inactive	inactive	inactive	–	inactive	inactive	inactive	inactive	–	inactive	–	–
CC(=O)OCc1ccccc1	inactive	inactive	inactive	–	inactive	inactive	inactive	–	inactive	–	–	inactive	–	inactive	–	–
C=Cc1ccc(C)cc1	inactive	inactive	inactive	–	inactive	inactive	inactive	inactive	inactive	–	–	inactive	–	inactive	–	–
C=C(C)CNCC	inactive	inactive	inactive	–	inactive	inactive	inactive	inactive	inactive	inactive	inactive	inactive	–	–	–	–
CC(CCO)CC(C)(C)C (stereo unspecified)	inactive	inactive	inactive	–	inactive	inactive	inactive	–	inactive	–	–	inactive	–	inactive	–	–
CC(C)CC(C)O (stereo unspecified)	inactive	inactive	inactive	–	inactive	inactive	inactive	inactive	inactive	–	–	inactive	–	–	–	–
CCCCCCO	inactive	inactive	inactive	–	inactive	inactive	inactive	inactive	inactive	–	–	inactive	–	inactive	–	–
COc1ccc([N+](=O)[O-])cc1N	inactive	inactive	inactive	–	inactive	inactive	inactive	inactive	inactive	–	–	inactive	inactive	–	–	–
